Consider six compounds from PubChem BioAssay.

Experiment [1] concerns Human papillomavirus type 1a protein E7 (residues 44-93). Briefly: small molecules binding HPV E7 44-93 – biochemical, small-molecule microarray, residues 44-93, 635 nm fluorescence, primary screen (AID 1108).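 Further: E7 fragment applied at 1 µg/mL in TBST for 1 h at 4 C; score combines spot fluorescence with its signal to noise ratio.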 The note with it: fluorescence 635 nm, higher = more signal.
Experiment [2] can be described thus: hepatitis C replication reporter changes, two-sided – Huh7 cells, luciferase reporter, HCV replication inhibitor project, primary screen (AID 1109).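 Further: huh7 hepatoma cells harbouring a luciferase neomycin HCV replicon reporter; luciferase luminescence as measure of HCV replicon replication; test concentration not given here.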 As to conditions: Huh7 HCV replicon luciferase reporter, 48 h; higher = more signal.
For experiment [3], the target named is Left-right determination factor 2 (Homo sapiens) (UniProt O00292). The experiment in a line: small molecules binding LEFTY2 protein – biochemical, small-molecule microarray, 635 nm fluorescence scan, primary screen (AID 1110). As to conditions: higher = more signal.
Experiment [4] concerns the target Calmodulin-1 (Homo sapiens) (UniProt P0DP23). The experiment in a line: small molecules binding calmodulin-1 with EGTA – biochemical, small-molecule microarray, Cy5-labelled CALM1, profiling panel (AID 1111).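 Further: labelled calmodulin applied in Tris saline Tween buffer holding calcium plus EGTA and DTT.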 As to conditions: Cy5-CALM1 binding fluorescence, higher = more signal.
Experiment [5] has the same target. The experiment in a line: small molecules binding Ca-loaded calmodulin-1 – biochemical, small-molecule microarray, Cy5-labelled CALM1, plus calcium, artefact control for SMM control-protein annotation, profiling panel (AID 1112).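 Further: score merges spot fluorescence with signal to noise from triplicate slides.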 As to conditions: Cy5-CALM1 binding fluorescence, higher = more signal.
A short description of experiment [6]: probe aWnt5a binding to arrayed compounds – biochemical, biotinylated probe, 635/667 nm fluorescence, primary screen (AID 1113).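 Further: score merges 667 nm fluorescence intensity with signal-to-noise per printed feature.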 As to conditions: small-molecule microarray, higher = more signal.
A short description of experiment [7]: probe aShh binding to arrayed compounds – biochemical, biotinylated probe, 635/667 nm fluorescence, primary screen (AID 1114).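 Further: probe is biotin-labelled aShh protein from a stem cell growth factor screen; measures binding of labelled protein to compounds printed on the slide; score merges feature fluorescence at 667 nm with signal-to-noise.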 The note with it: small-molecule microarray, higher = more signal.
Experiment [8] is described as follows: probe aNog binding to arrayed compounds – biochemical, biotinylated probe, 635/667 nm fluorescence, primary screen (AID 1115).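 Further: probe is biotinylated aNog protein used at 0.15 µg/mL for 1 h at 4 C; z-score combines 667 nm fluorescence of each spot with its signal to noise.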 The note with it: small-molecule microarray, higher = more signal.
Experiment [9] concerns the target Torsin-1A-interacting protein 1 (Homo sapiens) (UniProt Q5JTV8). Briefly: compound microarray binding of lysate hLAP1 – cell lysate, small-molecule microarray, COS7 lysate, 635/667 nm fluorescence, primary screen (AID 1116). The note with it: 635 nm fluorescence, higher = more signal.
Experiment [10] addresses Alpha-bungarotoxin (Bungarus multicinctus) (UniProt P60615). The experiment in a line: compounds binding labelled alpha-BTX control protein – biochemical, small-molecule microarray, Alexa647 label, 635/667 nm fluorescence, artefact control for SMM control protein annotation, profiling panel (AID 1117). The note with it: alpha-BTX-A647 binding fluorescence, higher = more signal.

Experiment [11] addresses Albumin (Bos taurus) (UniProt P02769). The experiment in a line: compounds binding labelled BSA control protein – biochemical, small-molecule microarray, Alexa647 label, 635/667 nm fluorescence, artefact control for SMM control protein annotation, profiling panel (AID 1118).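 Further: score merges 667 nm emission intensity and signal-to-noise per printed compound spot.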 As to conditions: BSA-A647 binding, fluorescence 635 nm, higher = more signal.
Experiment [12] can be described thus: probe aXIP binding to arrayed compounds – biochemical, NeuroSMM set, 635/667 nm fluorescence, primary screen (AID 1119).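 Further: probe is the protein aXip251-270 applied at 1 µg/mL to compound-printed slides; binding of probe to printed compounds measured as 667 nm fluorescence plus signal to noise.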 The note with it: small-molecule microarray, higher = more signal, called active from +8 up or from −8 down.
Experiment [13] is described as follows: probe aNOTCH3 binding on compound microarray – biochemical, small-molecule microarray, 635/667 nm fluorescence, primary screen (AID 1120).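 Further: probe is a biotin-tagged antibody raised against NOTCH3 rather than NOTCH3 protein; score merges spot fluorescence near 667 nm with spot signal to noise.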 As to conditions: higher = more signal.
Experiment [14] in a line: probe aNOTCH2 binding on compound microarray – biochemical, small-molecule microarray, 635/667 nm fluorescence, primary screen (AID 1121).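 Further: score merges feature fluorescence read at 667 nm with its signal to noise.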 The note with it: higher = more signal.
The target of experiment [15] is Carbonic anhydrase 2 (Homo sapiens) (UniProt P00918). Briefly: compounds binding carbonic anhydrase 2 – biochemical, small-molecule microarray, Alexa647-labelled CAII, profiling panel (AID 1122). The note with it: CAII-A647 binding fluorescence, higher = more signal.
Experiment [16] in a line: COS7 lysate on small-molecule microarray, probe aHis, 635 nm (AID 1123).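 Further: z-score combines 667nm fluorescence intensity with signal-to-noise per printed compound spot.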 As to conditions: COS7 cell lysate, fluorescence, higher = more signal.
Experiment [17] is described as follows: probe aLAP1 signal on lysate-treated microarray – cell lysate, small-molecule microarray, COS7 lysate, primary screen (AID 1124).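 Further: lysate comes from COS7 cells expressing LAP1 and is applied at 0.3 µg/mL; score merges spot fluorescence near 667 nm with signal-to-noise over triplicate slides.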 The note with it: probe aLAP1, fluorescence, higher = more signal.
The test system of experiment [18] is Sam68 (KHDRBS1). The experiment in a line: compounds binding KHDRBS1 protein – biochemical, small-molecule microarray, 635 nm fluorescence, primary screen (AID 1125).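 Further: score merges 667 nm channel intensity with signal to noise over triplicate slides.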 The note with it: higher = more signal.
The subject of experiment [19] is Chordin-like protein 2 (CHRDL2). Briefly: compounds binding chordin-like 2 – biochemical, small-molecule microarray, 635 nm fluorescence, primary screen (AID 1126).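 Further: printed compound slides probed with Chrdl2 protein at 4 µg/mL for 1 h at 4 C; score merges 667 nm emission intensity with signal to noise over three replicate slides.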 As to conditions: fluorescence 635 nm, higher = more signal.
Experiment [20] deals with Concanavalin-A (Canavalia ensiformis) (UniProt P02866). Briefly: compounds binding concanavalin A lectin – biochemical, small-molecule microarray, Alexa647 label, 635 nm, artefact control for SMM control protein annotation, primary screen (AID 1127).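 Further: z combines 667 nm emission intensity with signal-to-noise across three replicate slides.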 As to conditions: ConA-A647 binding fluorescence, higher = more signal.

Each structure is given as a SMILES string. Calls of active or inactive are those of the source.

Concanavalin-A (Canavalia ensiformis), sequence (P02866 whole entry, looked up): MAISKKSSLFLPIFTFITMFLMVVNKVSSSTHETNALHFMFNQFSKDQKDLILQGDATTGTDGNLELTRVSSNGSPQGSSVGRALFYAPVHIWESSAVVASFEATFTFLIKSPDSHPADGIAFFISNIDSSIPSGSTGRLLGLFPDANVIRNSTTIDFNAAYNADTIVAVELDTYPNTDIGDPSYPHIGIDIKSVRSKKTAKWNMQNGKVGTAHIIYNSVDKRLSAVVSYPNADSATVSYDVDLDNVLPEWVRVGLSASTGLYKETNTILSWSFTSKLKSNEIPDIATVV
Alpha-bungarotoxin (Bungarus multicinctus), sequence (P60615 whole entry, looked up): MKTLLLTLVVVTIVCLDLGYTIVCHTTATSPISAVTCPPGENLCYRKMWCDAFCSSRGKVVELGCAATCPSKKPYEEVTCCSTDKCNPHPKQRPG
Albumin (Bos taurus), sequence (P02769 whole entry, looked up): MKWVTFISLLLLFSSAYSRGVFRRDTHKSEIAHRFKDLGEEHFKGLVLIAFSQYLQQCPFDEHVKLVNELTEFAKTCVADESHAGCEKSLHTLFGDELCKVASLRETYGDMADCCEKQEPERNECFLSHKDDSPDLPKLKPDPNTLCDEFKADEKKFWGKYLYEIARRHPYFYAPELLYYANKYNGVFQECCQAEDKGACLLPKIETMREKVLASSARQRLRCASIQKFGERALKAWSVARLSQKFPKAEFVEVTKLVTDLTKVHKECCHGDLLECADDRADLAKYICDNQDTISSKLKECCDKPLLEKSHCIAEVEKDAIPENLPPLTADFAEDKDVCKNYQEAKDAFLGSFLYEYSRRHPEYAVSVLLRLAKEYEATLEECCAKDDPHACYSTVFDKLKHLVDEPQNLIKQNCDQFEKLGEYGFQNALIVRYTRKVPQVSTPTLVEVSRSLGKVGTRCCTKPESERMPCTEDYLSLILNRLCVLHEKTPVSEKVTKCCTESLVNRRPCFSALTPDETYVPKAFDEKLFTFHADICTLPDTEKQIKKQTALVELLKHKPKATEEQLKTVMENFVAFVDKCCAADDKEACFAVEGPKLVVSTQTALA
Left-right determination factor 2 (Homo sapiens), sequence (O00292 whole entry, looked up): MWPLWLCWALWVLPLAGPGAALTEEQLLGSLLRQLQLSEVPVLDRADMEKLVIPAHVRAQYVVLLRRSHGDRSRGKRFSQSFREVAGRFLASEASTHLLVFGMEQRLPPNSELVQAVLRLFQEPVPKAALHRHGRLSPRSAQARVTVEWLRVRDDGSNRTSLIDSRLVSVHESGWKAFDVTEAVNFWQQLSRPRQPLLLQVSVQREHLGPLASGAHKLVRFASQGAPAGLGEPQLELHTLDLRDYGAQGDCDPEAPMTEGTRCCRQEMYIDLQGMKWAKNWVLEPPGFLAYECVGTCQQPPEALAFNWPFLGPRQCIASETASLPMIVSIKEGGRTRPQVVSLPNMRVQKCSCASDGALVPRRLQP
Torsin-1A-interacting protein 1 (Homo sapiens), sequence (Q5JTV8 whole entry, looked up): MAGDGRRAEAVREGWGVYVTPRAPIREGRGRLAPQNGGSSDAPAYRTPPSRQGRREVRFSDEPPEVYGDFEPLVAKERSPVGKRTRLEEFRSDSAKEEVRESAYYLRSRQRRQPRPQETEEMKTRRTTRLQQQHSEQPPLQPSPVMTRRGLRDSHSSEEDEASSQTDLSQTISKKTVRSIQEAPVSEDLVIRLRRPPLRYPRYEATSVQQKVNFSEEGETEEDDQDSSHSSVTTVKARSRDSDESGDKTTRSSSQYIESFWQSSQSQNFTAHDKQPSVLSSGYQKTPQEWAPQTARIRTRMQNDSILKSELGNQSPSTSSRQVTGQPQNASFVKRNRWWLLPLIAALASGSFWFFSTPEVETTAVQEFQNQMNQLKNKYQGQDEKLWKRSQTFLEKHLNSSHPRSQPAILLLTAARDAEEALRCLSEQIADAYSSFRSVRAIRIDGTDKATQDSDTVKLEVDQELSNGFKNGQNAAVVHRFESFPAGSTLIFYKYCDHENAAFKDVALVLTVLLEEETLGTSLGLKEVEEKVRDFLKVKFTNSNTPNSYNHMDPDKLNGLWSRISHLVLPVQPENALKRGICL

Turning to `O=C1NC(=O)C2C1C=CC(C(O)c1ccc(F)cc1)N2Nc1ccccn1` (stereo not given), the composite z-score was 0.164 in experiment [1]; -0.0392 in experiment [3]; 0.0754 in experiment [4]; -0.255 in [5]; -0.124 in experiment [6]; 0.0684 in experiment [7]. For the same compound, the composite z-score in experiment [8] was 0.147; in [9], 0.513; in experiment [10], 0.349; in experiment [11] it was 0.691; in [13], -0.004; in [14], -0.0771. The composite z-score is 0.831 in [15]; 2.77 in [16]; -0.393 in experiment [17]; -0.288 in experiment [18]; 0.317 in experiment [19]; 0.356 in experiment [20]. The same compound yielded a z-score in experiment [2] of 0.305. Also, the composite Z-score in experiment [12] was -0.531 (inactive).
`C=CCC(OC(C)=O)[C@@H]1[C@@H](N(Cc2ccc(-c3ccccc3)cc2)C(=O)c2ccc(C)cc2)c2cc(OCCCO)ccc2N1C(=O)c1ccc2ccccc2c1` (stereo not given in full): the composite z-score is -0.129 in [1]; -0.103 in [3]; 0.0626 in experiment [4]; 0.235 in experiment [5]; -0.0222 in experiment [6]; -0.17 in [7]. The composite z-score was -0.448 in experiment [8]; 0.202 in experiment [9]; 0.408 in experiment [10]; 0.608 in [11]; 0.0282 in experiment [13]; -0.127 in [14]. In addition, the composite z-score in experiment [15] is -0.104; in experiment [16], 0.756; in [17], -0.031; in experiment [18], -0.15; in experiment [19] it was 0.0542; in experiment [20], -0.328. The compound further gave a z-score in [2] of -0.33. For the same compound, in experiment [12], the composite Z-score is -0.46 (inactive).
As to `CC(=O)NCCCC[C@@H]1NC(=O)[C@@H]2C[C@H](C(=O)NCCCCCC[N+](C)(C)C)[C@H](c3ccc(O)cc3)N2C1=O`, the composite z-score in experiment [1] is 1.11; in experiment [3], 0.943; in experiment [4] it was -0.504; in [5], -0.901; in experiment [6], -0.15; in experiment [7], 0.0278. Further, the composite z-score in experiment [8] was -0.347; in [9], 0.343; in experiment [10], -0.659; in experiment [11], -0.78; in experiment [13], -0.0611; in experiment [14], -0.0173. The composite z-score is 0.188 in experiment [15]; 1.17 in [16]; -0.414 in [17]; 0.992 in experiment [18]; 0.965 in experiment [19]; 0.301 in experiment [20]. For the same compound, the z-score in [2] amounted to 0.825. Besides, in experiment [12], the composite Z-score was 0.0461 (inactive).
In the case of `C=CCC(OC(C)=O)[C@@H]1[C@@H](N(Cc2ccc(-c3cccc(C(F)(F)F)c3)o2)C(=O)Cc2ccc(F)cc2)c2cc(OCCCO)ccc2N1C(=O)c1ccc2ccccc2n1` (stereo not given in full), the composite z-score was -0.848 in experiment [1]; -0.0009 in [3]; -0.297 in experiment [4]; 0.195 in experiment [5]; -0.0462 in experiment [6]; -0.185 in experiment [7]. The composite z-score in [8] was -0.172; in [9] it was 0.0265; in [10], -0.124; in [11] it was 0.671; in experiment [13], 0.228; in experiment [14], -0.0664. Also, the composite z-score in experiment [15] is -0.0261; in experiment [16], 0.27; in experiment [17], -0.0949; in [18] it was 0.388; in [19], 0.353; in [20] it was -2.02. Besides, in [2], the z-score was -0.937. Also, in experiment [12], the composite Z-score was 0.272 (inactive).
With `CC#CCO[Si](C#CCCCCCC)(C(C)C)C(C)C`, the composite z-score in experiment [1] was -0.321; in experiment [3] it was -3.37; in experiment [4], -0.626; in [5], 1.01; in experiment [6], -0.275; in experiment [7] it was -0.304. In addition, the composite z-score in experiment [8] is -0.417; in experiment [9] it was -0.438; in experiment [10], 0.0016; in experiment [11], -0.611; in experiment [13], -0.597; in [14], -0.192. Moreover, the composite z-score in [15] was -0.553; in experiment [16], -0.0607; in experiment [17] it was -0.529; in experiment [18] it was 0.204; in [19] it was -2.33; in experiment [20], -2.41. The z-score in experiment [2] came out at 0.158. Also, the composite Z-score in [12] was -0.244 (inactive).
As to `CC(C)C[C@@H]1NC(=O)[C@@H]2C[C@H](C(=O)O)[C@H](c3ccc(O)cc3)N2C1=O`, the composite z-score in experiment [1] is 0.309; in experiment [3], 0.695; in [4] it was 1.31; in [5] it was 0.192; in [6], -0.0512; in [7], 0.0611. Besides, the composite z-score is 0.116 in experiment [8]; 1.22 in experiment [9]; 1.64 in experiment [10]; -1.01 in experiment [11]; 0.0488 in experiment [13]; -0.106 in experiment [14]. Also, the composite z-score in experiment [15] was determined as 0.558; in [16] it was 0.68; in [17], 0.186; in experiment [18] it was 1.31; in experiment [19], 1.15; in experiment [20] it was 1.21. For the same compound, the z-score in experiment [2] was -0.836. For the same compound, the composite Z-score in [12] was 0.102 (inactive).
